Shown are actives, neighbours in structure and some others; about 11% of the full set was active somewhere.
Pf growth 48h = P. falciparum growth inhibition at 48 hours (one generation) | P. falciparum luciferase growth in erythrocytes, 48 h | 310,000 compounds, 5.9% hits | Potency, µM (titrated, usually from 28.7 µM), most hits filed as inhibitors
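In quantitative HTS format, infected erythrocytes bearing luciferase-reporter parasites were treated for a single generation at 37 C. Luminescence after adding detection reagent served as the growth measure.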
Pf growth 96h = P. falciparum growth inhibition at 96 hours. P. falciparum luciferase reporter growth, 96 h. Potency, µM (titrated, usually from 28.7 µM), actives largely listed as inhibitors. 320,000 compounds, 6.9% hits
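Plates of compound plus infected erythrocytes (2% hematocrit, 0.05% parasitemia final) incubate 96 hours, 37 C, 5% CO2. Detection reagent added; reduced luminescence from the parasites' luciferase reporter flags inhibition.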
HCV inh = HCV inhibition; Potency, µM (doses to about 41.8 µM), usual class: inhibitors; Huh7.5.1 HCVcc-Cre infection, luciferase reporter, 44 h; AID 651820; 340,000 compounds, 3.4% hits
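Whole-lifecycle infectious HCVcc-Cre system; cells 1,000/well, compound then virus (~0.5 moi) added 4 h after plating, 44 h culture. Luciferase read 15 sec following 15 min substrate incubation, room temp.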
AMA1 RON2 block = AMA1-RON2 (P. falciparum) interaction inhibition. 360,000 compounds, 0.2% hits. Potency, µM (doses to about 58.2 µM), most hits filed as inhibitors. AlphaScreen AMA1-biotinylated RON2 peptide binding. AID 720542; also: nearly all actives have a fitted effect of over 45% in size
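AMA1 (3D7) with his tag at 25 nM final met compounds first, then biotinylated RON2 peptide at 25 nM; detection used donor plus acceptor beads, 10 µg/mL apiece, read by AlphaScreen after 30 min at room temperature.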
Numbers stand for hits; – = inactive; ? = inconclusive; · = no result given; [ ] = dose if it differs, or a comment. Calls follow the shape of the dose curve; as a rule, active = well fitted curve in the direction sought with a large enough effect; inconclusive = small, poorly fitted or top-dose-only effect, or another doubt; inactive = no such curve, though single readings can be large; an effect the other way counts as inactive or inconclusive.

SMILES | Pf growth 48h | Pf growth 96h | HCV inh | AMA1 RON2 block
CN1CCN(c2ccc(S(=O)(=O)N3CCCCC3)cc2NC(=O)COc2cccc(Cl)c2)CC1 | 10µM | ? | ? | –
CO/N=C(/C)CCS(=O)(=O)c1ccccc1 | ? | – | – | –
c1ccc(-c2csc3ncnc(NCC4COc5ccccc5O4)c23)cc1 (stereo unspecified) | ? | ? | 0.56µM | –
Cc1ccccc1Nc1n[nH]c(C)c1[N+](=O)[O-] | – | 3.7µM | – | –
COc1cc(/C=C\C(=O)NCc2ccc3c(c2)cc(C)n3C)cc(OC)c1OC | 12µM | 7.4µM | –[8.37 µM] | –
CC(C)n1c2ccccc2c2nc3ccccc3nc21 | ? | · | 12.6µM | –
Cc1cc(C)c(NC(=O)CS(=O)CC(=O)NC2CCCc3ccccc32)c(C)c1 (stereo unspecified) | – | 10µM | ? | ?
O=C(CN1C(=O)NC(Cc2c[nH]c3ccccc23)C1=O)Nc1cccc(S(=O)(=O)N2CCOCC2)c1 (stereo unspecified) | ? | 9.28µM | – | –
Oc1ccc(C2N=C(c3ccccc3)NC(c3ccccc3)=N2)cc1 | – | 12µM | – | –
CC(Oc1ccccc1F)c1nnc(SCC(=O)Nc2ccc(N3CCOCC3)cc2)o1 (stereo unspecified) | – | ? | – | –
CC(C(=O)NC(C)(C)C)N(C(=O)CS(=O)CC(=O)Nc1ccc(F)cc1)C1CCCC1 (stereo unspecified) | – | – | – | –
CCCOC1CCCN(Cc2nc(-c3cnccn3)no2)C1 (stereo unspecified) | – | 10.4µM | – | –
CCOC(=O)C1CCN(C(=O)c2cc3cc(C)ccc3[nH]2)CC1 | – | – | – | –
COc1ccccc1NC(=O)Nc1cccnc1 | – | – | – | –
Cc1ccccc1NC(=O)Cc1nc(COC(=O)c2ccc(Cl)c(S(N)(=O)=O)c2)cs1 | ? | 13.1µM | – | –
Cc1ccc2oc(C(=O)N(Cc3ccc(N(C)C)cc3)CC3CCCO3)c(C)c2c1 (stereo unspecified) | – | – | – | 18µM
CCOC(=O)C1=C(c2ccccc2)N=C2SCC(=O)N2C1c1ccc(OCC)c(OCC)c1 (stereo unspecified) | – | · | – | –
CCCCCn1c(=O)[nH]c2cc(C(=O)N3CCN(Cc4ccc5c(c4)OCO5)CC3)ccc2c1=O | – | – | 2.82µM | –
CNC(=O)c1cc(NC(=O)CCn2nc(-c3ccc(C)cc3)c3ccccc3c2=O)ccc1OC | – | ? | – | –
COc1cc(NC(=O)CSc2ncnc3c2cnn3Cc2ccccc2)cc(OC)c1 | 12µM | · | ? | ?
COc1cc(/C=N/NC(=O)C2COc3ccccc3O2)ccc1O (stereo unspecified) | – | – | – | –
CCC(Oc1ccc(Br)cc1Cl)C(=O)Nc1nnc(C2CC2)s1 (stereo unspecified) | – | – | – | –
C/C(=N\NC(=O)c1cccc2ccccc12)c1ccccn1 | ? | 2.08µM | 5.01µM | –
CCOC(=O)c1c(C)sc2c1N(C(=O)CCl)c1cc(Cl)ccc1S2 | ? | 15µM | ? | –
CCOC(=O)N1CCN(Cc2cc(=O)oc3ccc(Cl)cc23)CC1 | ? | –[5.75 µM] | – | –
SMILES | Pf growth 48h | Pf growth 96h | HCV inh | AMA1 RON2 block
O=C(NN1C(=O)NC2(CCCCC2)C1=O)c1cc2cc(Cl)ccc2o1 | · | · | – | –
COC(=O)C1=C(C)N(Cc2ccccc2)C(=NCc2cccc(C(F)(F)F)c2)N[C@H]1c1cccc(C(F)(F)F)c1 | ? | – | –[8.37 µM] | –
COc1ccc(/C=C2/SC(=S)N(CCCC(=O)Nc3ccc(O)cc3)C2=O)cc1OC | – | 12µM | ? | –
Cc1ccc(NC(=O)N(CCCN2CCOCC2)Cc2cc3cc4c(cc3[nH]c2=O)OCO4)cc1 | 0.93µM | 13µM | – | ?
Clc1ccc(CNCCCSc2ncccn2)cc1Cl | – | ? | – | –
Cc1cc(NC(=O)CCCN2C(=O)c3cccnc3C2=O)no1 | – | 12µM | – | –
CCCc1nc(NCCO)c(C#N)c2c1CCCC2 | – | – | ? | –
CCC(c1nnnn1Cc1ccc2c(c1)OCO2)N1CCN(c2ccccc2)CC1 (stereo unspecified) | 12µM | – | – | ?
CC1CCCC12NC(=O)NC2=O (stereo unspecified) | · | · | – | –
Cc1ccc(N=C2NC(=O)/C(=C/c3cccn3C)S2)cc1 | – | ? | – | ?
COc1cc(/C=C2\C(=N)N3N=CSC3=NC2=O)ccc1OS(=O)(=O)c1ccccc1[N+](=O)[O-] | – | 4.1µM | – | –
CN(c1nc2ccccc2n2c(C3CC3)nnc12)S(=O)(=O)c1ccccc1 | – | – | – | –
COc1cccc(CCNC(=O)CC2C(=O)NCCN2CC(C)(C)C)c1 (stereo unspecified) | – | 15µM | – | –
COc1ccc(Cl)cc1NC(=S)NCc1ccc(S(N)(=O)=O)cc1 | – | 12µM | ? | –[2.32 µM]
COc1cccc(NC(=O)c2oc3ccccc3c2NC(=O)c2ccc3c(c2)OCO3)c1 | – | – | – | –
CCn1cc(C(=O)N[C@@H](CCSC)C(=O)NCCCN2CCOCC2)c(=O)c2cc3c(cc21)OCO3 | – | – | – | –
O=C(Nc1ccccc1)N1CCN(c2ccc(C(F)(F)F)cn2)CC1 | · | – | ? | –
COc1cccc(NC(=O)Cn2c(=O)c3c(ncn3Cc3ccccc3)n(Cc3ccccc3)c2=O)c1 | · | 0.83µM | – | –
Cc1cc2cc(CNC(=O)COc3ccccc3)ccc2n1C | – | – | – | –
CCOc1ccc(Oc2ccccc2NC(=O)CSCC(=O)Nc2cc(C)on2)cc1 | ? | ? | 8.91µM | –
CC(C)NC(=S)NCc1cccs1 | – | – | – | –
O=C(NCCc1ccccc1)C1CCC(CNS(=O)(=O)c2cccs2)CC1 (stereo unspecified) | – | ? | – | –
COc1ccc(-c2nn(-c3ccccc3)cc2/C=C/C(=O)NCCCn2ccnc2)cc1OC | 12µM | 10µM | – | –
CCCCOc1ccc(S(=O)(=O)Nc2ccc(NC(C)=O)cc2)cc1 | – | ? | 8.91µM | –
CC(C)c1ccc(CNCCCSc2ncccn2)cc1 | – | 13µM | – | –
SMILES | Pf growth 48h | Pf growth 96h | HCV inh | AMA1 RON2 block
CCOc1cc2c(cc1OCC)-n1cccc1C(c1ccc(OC(F)F)cc1)NC2 (stereo unspecified) | 13µM | – | ? | –
COCCOC(=O)C1=C(C)NC(C)=C(C(=O)OC/C=C/c2ccccc2)C1c1cccc([N+](=O)[O-])c1 (stereo unspecified) | 11µM | 8.5µM | · | ·
CC(C)(C)c1csc(NC(=O)C2COc3ccccc3O2)n1 (stereo unspecified) | – | – | – | –
Cn1c2ccccc2c2cc(/C=N/NC(=O)c3cc(O)ccc3O)ccc21 | ? | ? | 10µM | –
COc1ccc(CN2CCNC(=O)C2CC(=O)NCCc2cnccn2)cc1C (stereo unspecified) | – | 15µM | – | –
COc1ccc(NC(C)=O)cc1NC(=O)c1ccc(C#N)cc1 | – | – | – | –
N#Cc1c(N)nc2c(c1-c1ccc3c(c1)OCO3)CCc1ccccc1-2 | 4.1µM | – | 13µM | –[11.6 µM]
CCN1CCN(Cc2cc(=O)oc3ccc(Cl)cc23)CC1 | – | –[5.75 µM] | – | –
Cc1ccc(Sc2nc(-c3ccccc3)nnc2C(F)(F)F)cc1 | 13.1µM | – | ? | –
COCOCCn1cc(CN2CCS(=O)(=O)N(Cc3ccc(-c4ccccc4)cc3)C(C(C)C)C2=O)nn1 (stereo unspecified) | · | · | · | –
